# KB-3-1 tox: kills parental KB-3-1 adenocarcinoma cells; KB-3-1 viability, CellTiter-Glo ATP luminescence, 72 h; AID 1347075; 400,000 tested, 1.4% active; Potency, µM (titrated, usually from 46.1 µM), actives largely listed as cytotoxic; further: on the % scale 0 is the no-effect control and ±100 the full control effect; nearly all actives have a fitted effect of over 60% in size
#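 Cytotoxicity measured as CellTiter-Glo luminescence after 72 h at 37 C. Compound titrations were pinned onto drug-naive KB-3-1 parental adenocarcinoma cells grown in DMEM with 10% FBS, and normalized data fitted to concentration-response curves.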
# MCF10A rerep: DNA re-replication induction in MCF 10a cells | MCF 10A DNA re-replication, Hoechst nuclear intensity, 48 h | Potency, µM (highest dose often 46.1 µM), for inactives: at the top dose activity, positive = re-replication, hits mostly activators | 350,000 tested, 2.9% active; further: % of control where 0% means no effect; nearly all actives have a fitted effect of over 50% in size
# RORgamma inh: blocks mouse ROR gamma transcriptional activity; 310,000 tested, 5.4% active; Drosophila S2 Gal4-RORgamma UAS-luciferase reporter, 20 h; Potency, µM (series often up to 53.6 µM), inactives show top-dose activity change, negative = inhibition, hits mostly inhibitors; P51450; AID 2551; further: on the % scale 0 is the no-effect control and ±100 the full control effect; nearly all actives have a fitted effect of over 60% in size
# Target sequence (P51450 whole entry, looked up, the tested form may be a part): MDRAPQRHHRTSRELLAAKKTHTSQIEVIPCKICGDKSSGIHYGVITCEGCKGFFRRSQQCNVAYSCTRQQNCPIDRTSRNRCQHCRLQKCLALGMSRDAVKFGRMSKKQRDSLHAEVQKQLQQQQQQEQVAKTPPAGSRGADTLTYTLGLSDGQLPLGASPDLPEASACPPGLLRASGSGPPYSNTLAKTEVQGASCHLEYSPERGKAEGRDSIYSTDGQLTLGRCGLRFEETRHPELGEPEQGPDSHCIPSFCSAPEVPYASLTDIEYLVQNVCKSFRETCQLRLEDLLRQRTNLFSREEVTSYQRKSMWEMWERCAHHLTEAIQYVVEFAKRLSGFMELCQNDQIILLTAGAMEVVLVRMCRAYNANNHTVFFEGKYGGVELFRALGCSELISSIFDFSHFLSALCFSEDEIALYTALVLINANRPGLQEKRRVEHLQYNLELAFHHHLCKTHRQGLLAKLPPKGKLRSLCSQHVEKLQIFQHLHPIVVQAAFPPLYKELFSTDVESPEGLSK
#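 Luminescence from a UAS-regulated Photinus luciferase reporter in stably transfected Drosophila Schneider cells is measured; decreased signal marks ROR gamma inhibition. Fusion expression is induced by 700 uM copper sulfate for 20 hr.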
# SW480 rerep: inducers of DNA re-replication in SW480 colon cancer cells | SW480 DNA re-replication, Hoechst DNA content imaging, 48 h | Potency, µM (titrated, usually from 46.1 µM), without a hit: at the top dose re-replication activation, actives largely listed as activators | 340,000 tested, 1.8% active | AID 624297; further: % of control where 0% means no effect; nearly all actives have a fitted effect of over 55% in size
#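 Treated cells incubate 48 hr (37 C, 5% CO2), are stained 40 min with Hoechst, and nuclear fluorescence is enumerated; a rise in nuclei with high DNA signal marks re-replication.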
# KB-V1 MDR tox: kills drug-selected multidrug resistant KB-V1 cells; KB-V1 MDR cells viability, CellTiter-Glo, 72 h; 400,000 tested, 3.4% active; Potency, µM (highest dose often 46.1 µM), most hits filed as cytotoxic; further: on the % scale 0 is the no-effect control and ±100 the full control effect; nearly all actives have a fitted effect of over 60% in size
#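 Potencies derive from concentration-effect curves fitted to normalized luminescence (CellTiter-Glo) of KB-V1 cells treated for 72 h at 37 degrees C in phenol-red-free DMEM containing 10% FBS.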
# Gal4-VP16 FLuc: counter-screen for ROR gamma inhibitors: Gal4-VP16 reporter | 310,000 tested, 3.5% active | Potency, µM (highest dose often 53.6 µM), for inactives: at the highest dose activity, negative = inhibition, actives largely listed as inhibitors | Drosophila S2 Gal4-VP16 UAS-luciferase, luminescence, 20 h | AID 2546;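 further: Gal4-VP16 expression switched on by copper sulfate through the metallothionein promoter; on the % scale 0 is the no-effect control and ±100 the full control effect; nearly all actives have a fitted effect of over 50% in size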
# * = called active by the depositor; i = inactive; ? = inconclusive; / = not tested or not shown; [ ] = remark or other dose. Compounds with a hit are over-represented: about 10% of the library has one in this group of screens. The call rests on the fitted dose curve; in most records, active means well fitted curve in the direction sought with a large enough effect; inconclusive means small, poorly fitted or top-dose-only effect, or another doubt; inactive means no such curve, though single readings can be large; an effect the other way counts as inactive or inconclusive. Potency means the concentration at half of the fitted maximal effect.
SMILES,KB-3-1 tox,MCF10A rerep,RORgamma inh,SW480 rerep,KB-V1 MDR tox,Gal4-VP16 FLuc
O=C(NCc1n[nH]c(=S)n1-c1ccc(Cl)c(Cl)c1)c1cccs1,i,-12.1%,15.8µM*,-10.5%,i,5.6%
CN1CCN(c2oc(-c3cccs3)nc2S(=O)(=O)c2ccccc2)CC1,i,-6.5%,-10.0%[10 µM],0.0%,13µM*,1.0%
COc1cccc(/C=C2\SC(=S)N(N3C(=O)CCCC3=O)C2=O)c1,i,?,1.3%,5.1%,i,3.1%
COc1ccc(-n2c(=S)[nH]c3c(sc(=S)n3-c3ccccc3)c2=O)c(OC)c1,i,3.3%,-21.2%,3.6%,i,-4.3%
COc1ccc(C(N)c2csc(Nc3nncc4ccccc34)n2)cc1 (stereo not drawn),i,/,/,/,?,/
Cc1ccc2sc(N(CCCN(C)C)C(=O)CCS(=O)(=O)c3ccccc3)nc2c1C,16.4µM*,?,?,?,i,?
Cc1cccc(/C=C(\C#N)c2nc3ccccc3c(=O)[nH]2)c1,i,/,/,/,i,/
Cc1ccc(Cl)cc1NC(=O)c1cccc(OC(F)F)c1,i,12.8%,8.2%,-4.3%,18.4µM*,21.4%
COc1ccc(-c2ccc3c(c2)O[C@H](CN(C)C(=O)Nc2ccccc2F)[C@@H](C)CN([C@H](C)CO)S3(=O)=O)cc1,?,/,/,/,11.6µM*,/
COc1ccc2nc(NC(=O)CSc3nccc(C)n3)sc2c1,i,13.6%,?,-4.2%,23.1µM*,-28.2%
Cc1ccc(-c2n[nH]c(=S)n2/N=C/c2c(C)nn(-c3ccccc3)c2C)cc1,i,?,6.31µM*,?,i,?
CCNCCCNCCCCNCCCNCC,/,/,33.4%,/,/,0.3%
CC1(C)OC(c2ccccc2)=C/C(=C\C=N\NC(=O)c2ccncc2)O1,i,-11.3%,0.398µM*,-18.2%,?,0.562µM*
CCOc1ccc(S(=O)(=O)NCc2ccccn2)cc1NC(=O)c1ccccc1F,?,?,?,0.82µM*,?,3.7%
Cc1nc2nc(CNC(=O)OC(C)(C)C)nn2c(C)c1CCC(=O)NCc1ccccc1Cl,i,/,/,/,?,/
CCN(CC)CCNC(=O)c1ccc(NC(=O)C2CCN(c3ncnc4sc(C)c(C)c34)CC2)cc1,i,?,36.3%,20.6µM*,i,-16.4%
COc1ccc(CCNC(=O)c2ccc(CN3CCC(Cc4ccccc4)CC3)cc2)cc1OC,i,5.8%,15.2%,-3.1%,3.66µM*,-6.7%
CCOC(=O)c1sc2nc(CC(=O)OC)nc(NCCN(CC)CC)c2c1C,i,5.5%,1.9%,1.7%,9.2µM*,-0.1%
CCOC(=O)Nc1ccc(C(=O)/C=C/c2ccccc2)cc1,i,?,7.08µM*,?,i,?
Cc1ccc(CN2CCN(CC(=O)NCc3ccccc3Cl)C2=O)cc1,i,/,/,/,i,/
CN(C)/C=C(\C(=O)c1cccc(Cl)c1)c1nnnn1-c1ccccc1,i,-0.8%,14.1µM*,?,i,?
COc1ccc(N2CCn3c2nc2c3c(=O)n(CCCc3ccccc3)c(=O)n2C)c(OC)c1,?,9.9%,?,0.3%,9.2µM*,-18.1%
O=[N+]([O-])c1ccc(C2=NN(c3ccccc3)C(c3ccco3)C2)cc1 (stereo not drawn),i,3.5%,20.5%,-2.7%,i,24.6%
Cc1[nH]n(-c2ccc([N+](=O)[O-])cc2)c(=O)c1C=NCCN1CCN(C(=O)c2cccc(F)c2)CC1,i,20.9%,-18.3%,-2.3%,16.4µM*,3.6%
Cc1ccc(NC(=O)c2ccc(=O)[nH]n2)cc1S(=O)(=O)Nc1ccccc1Cl,i,1.4%,/,-1.5%,i,/
SMILES,KB-3-1 tox,MCF10A rerep,RORgamma inh,SW480 rerep,KB-V1 MDR tox,Gal4-VP16 FLuc
O=C(CSc1nc2c(c(=O)[nH]1)CCCC2)Nc1ccc(Br)cc1,i,/,/,/,i,/
COC(=O)c1ccccc1NC(=O)CSCC(=O)Nc1ccccc1OC,i,3.5%,7.7%,2.0%,9.2µM*,-9.3%
Cc1onc(-c2ccccc2Cl)c1C(=O)Nc1nnc(Cc2ccc(Cl)cc2)s1,i,1.3%,11.2µM*,-2.3%,i,?
Cc1cc(C)nc(-n2nc(C)cc2NC(=O)CN2CCC(C)CC2)n1,i,10.7%,?,-7.6%,?,?
COc1cccc(C(=O)Nc2sc3c(c2C(=O)O)CCCC3)c1,18.4µM*,9.6%,29.6%,-1.1%,?,7.3%
O=C(COc1ccccc1-c1nc(-c2ccccc2)no1)Nc1ccc([N+](=O)[O-])cc1,i,/,/,/,i,/
C=CCNC(=O)CSc1nc2cc(C(=O)OCC)ccc2n1CC,i,2.3%,20.5%,1.6%,i,0.6%
Cc1cc(CNC(=O)c2cccc([N+](=O)[O-])c2C)c2ccccc2n1,i,-2.1%,-25.7%,13.2%,5.8µM*,10µM*
COC(=O)[C@]12CCCCC=C1N(CCc1ccc(OC)c(OC)c1)C(=O)[C@H](CC(=O)NCc1cccc(C(F)(F)F)c1)C2,?,/,/,/,14.6µM*,/
CCc1nn2c(=O)c(S(=O)(=O)Nc3ccc(C)c(C)c3)c(C)nc2s1,i,/,/,/,i,/
CC1CCc2c(sc(NC(=O)c3cc(-c4cccc(Cl)c4)on3)c2C(N)=O)C1 (stereo not drawn),i,/,/,/,i,/
C[C@H]1COc2c(N3CCN(C)CC3)c(F)cc3c(=O)c(C(=O)NCc4ccco4)cn1c23,/,/,5.5%,/,/,1.2%
Cc1ccc(NC(=O)c2sc3ncn(Cc4cccc(F)c4)c(=O)c3c2C)c(Br)c1,i,/,/,/,i,/
N#CC1=C(N)Oc2n[nH]c(-c3cccnc3)c2C1c1cc(F)ccc1F (stereo not drawn),i,-0.6%,5.1%,0.2%,i,-5.8%[10 µM]
Cc1ccc(-c2c3c(=O)n(C)c(=O)n(C)c3c3c(C)nc4ccccc4n23)cc1,i,/,/,/,i,/
CN(C)CCn1c2ccccc2c2nc3ccc([N+](=O)[O-])cc3cc21,i,13.2%,7.94µM*,?,?,11.2µM*
CCCCCCCCSc1nnc(/N=C/N(C)C)s1,i,16.6%,12.7%,?,i,2.4%
COCCNC(=S)NC(=O)c1ccc(C(C)(C)C)cc1,i,?,2µM*,-12.8%,i,11.2µM*
CCN(CC)c1ccc(/C=N/NC(=O)c2ccc(O)cc2)cc1,/,/,1.12µM*,/,/,2.51µM*
Cc1ccc(NCC(=O)N/N=C\c2cccc(O)c2)cc1,i,-2.1%,4.5%,-4.0%,i,-1.2%[10 µM]
